Values joined by “and” are separate entries in the source; they are usually repeats but may differ in a detail not shown here. Equal entries are not always repeated. Compounds without any hit were thinned out: in the full panel of roughly 79,000, 15% have a hit. Cut-off read from the data, not from the text of the source: active = growth inhibition above about 70%; inactive = the rest.
Key:
[1] = NCI Yeast Anticancer Drug Screen. Data for the rad50 strain (AID 155);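 note: 0% = growth of vehicle-only cultures of the same strain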; details: S. cerevisiae rad50 strain growth inhibition, hits give high values; at 50.0 µM unless noted
Summary of the method: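 A DNA repair-deficient yeast mutant serves as the test organism; compound-induced growth inhibition is calculated against vehicle-treated cells.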

[2] = NCI Yeast Anticancer Drug Screen. Data for the mec2-1 strain (AID 157); details: S. cerevisiae mec2-1 strain, hits give high values; at 50.0 µM unless noted
Summary of the method: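 mec2-1 yeast strain, carrying an alteration in DNA damage repair or cell cycle control, was exposed to compounds; growth inhibition was measured relative to vehicle-treated controls.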

[3] = NCI Yeast Anticancer Drug Screen. Data for the sgs1 mgt1 strain (AID 161);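 note: 0% = growth of cultures given vehicle only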; details: S. cerevisiae sgs1 mgt1 strain, hits give high values; at 50.0 µM unless noted
Summary of the method: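 Growth of a repair-deficient yeast mutant was monitored after compound treatment and expressed as inhibition relative to vehicle-treated cultures.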

[4] = NCI Yeast Anticancer Drug Screen. Data for the cln2 rad14 strain (AID 165);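 note: 0% = growth equal to vehicle treated cultures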; details: S. cerevisiae cln2 rad14 strain, hits give high values; at 50.0 µM unless noted
Summary of the method: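 Yeast carrying cln2 and rad14 alterations (cell cycle control and DNA damage repair) were exposed to compounds. Growth inhibition was measured against vehicle-treated controls.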

[5] = NCI Yeast Anticancer Drug Screen. Data for the bub3 strain (AID 167); details: S. cerevisiae bub3 mutant strain, hits give high values; at 50.0 µM unless noted
Summary of the method: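 Inhibition values come from growth of compound-treated mutant yeast normalised to vehicle-treated controls.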

[6] = NCI Yeast Anticancer Drug Screen. Data for the mlh1 rad18 strain (AID 175); details: S. cerevisiae mlh1 rad18 strain growth inhibition, hits give high values; at 50.0 µM unless noted
Summary of the method: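 Growth inhibition of the yeast strain was measured after compound exposure and expressed relative to vehicle-treated controls. The strain carries defined defects in DNA damage repair.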

Measured: growth inhibition

COc1cc2c(c(OC)c1OC)-c1ccc(OC)c(=O)cc1[C@@H](NC=O)CC2
inactive: [1] -11% | [2] -14.5% | [3] -22.9% | [4] 4.15% | [5] -8.05% | [6] -29.8%

CC1CC(OCCO)CC(C)(C)C1 (configuration not stated)
inactive: [1] 13% | [2] 0.5% | [3] 6.95% | [4] -8.8% | [5] 14.9% | [6] 7.2%

CCOc1ccc(C(C)c2cc3c(cc2OCC(=O)O)OCO3)cc1 (configuration not stated)
inactive: [1] 0.65% | [2] -6.4% | [3] -8.45% | [4] 25.1% | [5] -6.9% | [6] -11.6%

Cc1ccc(C(CCC#N)OC(C)C)cc1 (configuration not stated)
inactive: [1] 0.95% | [2] 19.8% | [3] 25.1% | [4] 11.9% | [5] 3.15% | [6] 21.1%

O=C(N=C(Oc1ccccc1)Oc1ccccc1)N=C(Oc1ccccc1)Oc1ccccc1
inactive: [1] 19.9% | [2] 9.15% | [3] 8.4% | [4] 20.3% | [5] 9.15% | [6] 36%

CCOCCC(=O)OCCCl
inactive: [1] 29.2% | [2] 9.4% | [3] 13.3% | [4] 10.1% | [5] 15.7% | [6] 22.9%

CC1=Nc2ccccc2SC2(C1)C(C1COC(C)(C)O1)OC1OC(C)(C)OC12 (configuration not stated)
inactive: [1] 7.4% | [2] 11.1% | [3] 21.1% | [4] 21.4% | [5] -9.55% | [6] 12.8%

Cn1nc2ccc3nccc(N4CCN(CCO)CC4)c3c2n1
inactive: [1] -25.6% | [2] -6.9% | [3] -21.6% | [4] -17.1% | [5] -8.45% | [6] -15%

Cc1cc(C)nc(NS(=O)(=O)c2ccc(NC(=O)NC(F)(F)F)cc2)n1
inactive: [1] -41% | [2] -30.2% | [3] -63% | [4] 15.8% | [5] 26.9% | [6] -23.9%

Oc1cccnc1Cl
inactive: [1] 12.9% | [2] -13.7% | [3] 17.4% | [4] 9.2% | [5] 13.7% | [6] 2.5%

CCOC(=O)/C(C#N)=C/c1cccc([N+](=O)[O-])c1
inactive: [1] 4.9% | [2] 4.8% | [3] 7.05% | [4] -11.6% | [5] 34.1% | [6] 31.2%

C=CCNC(=S)NNc1nc(C)cc(=O)[nH]1
inactive: [1] 30.1% | [2] -27.9% | [3] 11.7% | [4] 5.55% | [5] 5.95% | [6] 4.3%

CSc1nc(C)cc(=O)[nH]1
inactive: [1] -12.1% | [2] -2.95% | [3] -17.9% | [4] 20% | [5] 5.5% | [6] -13.3%

COC(=O)NC1C(OC(C)=O)C(OC(C)=O)C(COC(C)=O)OC1n1ccc(NC(C)=O)nc1=O (configuration not stated)
inactive: [1] 8.65% | [2] 1.4% | [3] 5.9% | [4] 18.6% | [5] 0.15% | [6] 5.1%

O=C(NCCCCCSC(=O)c1ccccc1)c1ccccc1
inactive: [1] -0.35% | [2] 4.6% | [3] 7.95% | [4] 13.8% | [5] 15.7% | [6] -4%

N#Cc1ccc2c(c1)-c1cc(C#N)ccc1C2c1ccccc1
inactive: [1] 8.95% | [2] -10.8% | [3] -3.45% | [4] -42.5% | [5] -4.8% | [6] -6.95%

CC1(C)N=C(Oc2cc(Cl)cc(Cl)c2)NC(=S)N1
inactive: [1] 11.8% | [2] -8.3% | [3] 24% | [4] 21.2% | [5] 7% | [6] 24%

Clc1ccccc1C1SCc2nc3ccccc3n21 (configuration not stated)
inactive: [1] 10.8% | [2] -7.85% | [3] 53.2% | [4] 18.9% | [5] 26.4% | [6] 22.6%

COc1ccc(C=C(C(=O)O)C(=O)O)cc1
inactive: [1] 30.1% | [2] -11.6% | [3] -8.15% | [4] 17.8% | [5] 22% | [6] 29.6%

Cn1cnc([N+](=O)[O-])c1Sc1nc2cc(Cl)c(F)cc2[nH]1
inactive: [1] -35.6% | [2] -27.9% | [3] -31.9% | [4] 8.5% | [5] -25.1% | [6] -29.4%

COc1ccc(Cl)cc1N
inactive: [1] -14.3% and 17.1% | [2] -15.6% and -4% | [3] -12.7% and -2.8% | [4] 8.35% and 22.1% | [5] 3.25% and -3.2% | [6] -7.55% and 16.1%

O=C(Cc1ccccc1)CC(CC(=O)Cc1ccccc1)c1ccccc1
inactive: [1] 31% | [2] -16.7% | [3] 6.6% | [4] 15.8% | [5] 3.7% | [6] -6.15%

O=C(O)CCN(CCCCN(CCC(=O)O)CCC(=O)O)CCC(=O)O
inactive: [1] 4.7% | [2] 7.05% | [3] -10.7% | [4] 1.4% | [5] 1.25% | [6] -4.15%

Cc1ccc(/C=N/NC(N)=S)nn1
inactive: [1] 3.45% | [2] 2.25% | [3] -8.15% | [4] -67.4% | [5] 2.45% | [6] 5.4%

CN(C)P1(=O)N(c2ccccc2)P(=O)(N(C)C)N1c1ccccc1 (configuration not stated)
inactive: [1] -11.5% | [2] -32.1% | [3] -17.1% | [4] -1.55% | [5] -19.4% | [6] -34.7%

CC(C)(O)C1CC(=O)C(C)(C2C(O)CC3(C)C4CC=C5C(CCC(O)C5(C)C)C4(C)C(=O)CC23C)O1 (configuration not stated)
inactive: [1] 65% | [2] 63% | [3] 45% | [4] 42.9% | [5] 56.1% | [6] 47.6%

CN1NC(c2ccccc2)=C(C#N)C(=O)CC1c1ccccc1 (configuration not stated)
inactive: [1] 6.8% | [2] -2.5% | [3] 13.1% | [4] -1.4% | [5] 8.95% | [6] 10.2%

CCCc1cc2c(cc1CC#N)OCO2
inactive: [1] -5.65% | [2] 19.4% | [3] -9.85% | [4] 2.4% | [5] -3.25% | [6] 17.6%

N#Cc1c(C(F)(F)F)cc(-c2cccs2)nc1SC(C(=O)Nc1cc(C(F)(F)F)cc(C(F)(F)F)c1)c1ccccc1 (configuration not stated)
inactive: [1] 13.6% | [2] -13.8% | [3] 9.5% | [4] 17.3% | [5] 9.1% | [6] 10.4%

NC1CC(c2ccccc2)NC(c2ccccc2)C1 (configuration not stated)
inactive: [1] 10.7% | [2] -2.9% | [3] -4.8% | [4] -8.5% | [5] -14.8% | [6] 16.2%

C=CSS/C(=C/N(C=O)Cc1cnc(C)nc1N)CCO
inactive: [1] -10.6% | [2] -33.5% | [3] -18.9% | [4] 1.85% | [5] -17.1% | [6] -10%

Clc1ccc2[nH]c3c(c2c1)CCCC3
inactive: [1] 10.7% | [2] 0.45% | [3] 28.4% | [4] 1.6% | [5] 2.55% | [6] 28.8%

CC1C(=O)N(c2ccccc2)NC12CCCc1ccccc12 (configuration not stated)
inactive: [1] -15.2% | [2] -7.3% | [3] -34.8% | [4] 16.6% | [5] 25.1% | [6] 27.6%

Cc1ncc(CO)c(/C=N\OCc2cccc(Cl)c2)c1O
inactive: [1] 31.1% | [2] 16.3% | [3] -1.5% | [4] -1.95% | [5] 17.1% | [6] 9.2%

Cc1ccc(S(=O)(=O)OC2CCN(C)CC2)cc1
inactive: [1] 36.5% | [2] 6.75% | [3] 15.8% | [4] 9.6% | [5] 43.2% | [6] 30.1%

ONC(CC(O)(NO)NO)c1ccccc1 (configuration not stated)
inactive: [1] -32.7% | [2] -32% | [3] -20.6% | [4] 12.6% | [5] -28.1% | [6] -25.9%

COc1cc2c(cc1OC)C1Cc3ccccc3CCN1CC2 (configuration not stated)
inactive: [1] -23.4% | [2] -7.1% | [3] -16.8% | [4] -23.8% | [5] -9.95% | [6] -19.4%

Reference: PubChem BioAssay (NCI)
